Assays:
Assay in all cases: PBM binding z-score (relative to random genomic background probes); higher = stronger binding; sequences stand for … in GC…GCGATTGACAGCGTAGAATGAAGG
[1] = tested on: RARb homodimer (NR concentration 270 nM)
Method in brief: (§1)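 Custom Agilent 4×180K protein-binding microarrays carried double-stranded probes, each with a 34-nt variable region. These regions held direct-repeat seeds, single-nucleotide variants, half-site ablations and random human genomic background sequences. Ligand-free nuclear receptor dimers were incubated on the arrays for 1 h, antibodies against each partner (one per run) detected binding, and scanned fluorescence was regression-normalized. Binding z-scores take the random background probes as reference.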

[2] = tested on: RARg:RXRa (NR concentration 270 nM, RXRa partner concentration 90 nM)
Method in brief: as §1

[3] = tested on: RARg homodimer (NR concentration 270 nM)
Method in brief: as §1

[4] = tested on: RXRa DBDmut IVT, anti-RXR (DBD mutation: RXRa K156A/R161A, NR concentration 90 nM)
Method in brief: as §1

[5] = tested on: RXRa homodimer (NR concentration 180 nM)
Method in brief: as §1

[6] = tested on: THRa:RXRa (NR concentration 90 nM, RXRa partner concentration 90 nM)
Method in brief: as §1

[7] = tested on: THRa homodimer (NR concentration 90 nM)
Method in brief: as §1

[8] = tested on: VDR homodimer (NR concentration 270 nM)
Method in brief: as §1

| Sequence | PBM binding z-score [1] | PBM binding z-score [2] | PBM binding z-score [3] | PBM binding z-score [4] | PBM binding z-score [5] | PBM binding z-score [6] | PBM binding z-score [7] | PBM binding z-score [8] |
| --- | --- | --- | --- | --- | --- | --- | --- | --- |
| GCATATAGGTAATACAAGGTAAAAGTCCGATTGT | -0.415 | 0.25 | 0.58 | 0.137 | 0.294 | 3.49 | 0.0793 | -0.0351 |
| TCTAGTAGTTGAAGGGCAACCGACGAGTCCGTTT | 1.29 | 0.178 | 0.164 | 1.02 | 0.622 | 0.117 | -0.38 | 0.676 |
| TCTTGTAGATCAAGCAGGTTATGAAAGCCTGAGT | -0.0622 | 0.0667 | -0.307 | 0.366 | 0.465 | 0.302 | -0.815 | -0.186 |
| CCTACTGGGCCAAAAAGGTCATTGCTGCCGATAA | 4.46 | 4.63 | 4.02 | 0.7 | 4.99 | 2.99 | 0.486 | 2.98 |
| CAAACTAGGTGACCGGAAGGTCAAAGTCCGCATG | 4.4 | 5.38 | 3.94 | 0.562 | 3.89 | 3.57 | 1.86 | 2.49 |
| CCGACTGGGGCAGAAAGGTTAGCATACCATCCGG | 1.74 | 0.906 | 0.862 | -0.65 | 0.988 | 0.31 | -0.682 | -0.346 |
| AGAATGAGTTTATTAAGATCAGGGAATTGCGGTC | 0.079 | -0.0299 | 0.321 | 3.88 | 0.093 | 0.265 | 0.231 | 3.05 |
| ATCTCTAGGTAAAAGTTCAGTGAATCCCGAGGAT | 2.42 | 1.68 | 2.06 | 0.516 | 1.54 | 1.24 | 0.375 | 1.7 |
| ACAGACAGGTGATGAAGTTAACTCAGGCTATCAT | 0.22 | -0.00666 | 0.328 | -0.128 | 0.00488 | 1.38 | -0.0538 | 0.197 |
| CGTCAAAGTTCAAGGTAAGGTAACAGAAAGCAGC | 3.86 | 5.71 | 5.4 | 4.12 | 4.23 | 4.38 | 1.85 | 2.9 |
| TCTGCTAGGTCAGTTGGTAAGCTAACGAGCTGCC | 1.95 | 2.35 | 3.32 | 0.399 | 0.543 | 1.16 | -0.266 | -0.694 |
| CCTTACGGGTCGCTCCAGGTTATAGCATCGGAGT | 1.07 | 0.907 | 1.08 | 0.0194 | 1.14 | 4.18 | 0.109 | 0.177 |
| CCGACTGGGGCAGATAGGTTACCATACCATCCGG | 0.817 | 0.424 | 0.518 | -0.658 | 0.262 | -0.181 | -0.391 | -0.573 |
| GCTCGGAGGACAAGGTCAGAGCTTTGTCCGTAGA | 2.9 | 3.28 | 3.6 | 0.373 | 2.33 | 2.87 | 1.13 | 0.705 |
| ACTATTAGTTGAGACGGGGGCAACCGATAGGTTG | 1.92 | 2.03 | 1.77 | 1.55 | 1.42 | 3.01 | 1.12 | 1.98 |
| GCTAGCAGACCATTTGGGTCACTCAATGACGGGC | 1.42 | 0.72 | 0.826 | -0.303 | 0.514 | 1.38 | 0.434 | -0.19 |
| GCTGCTAGGTCCGGTTGGTCAGCTAACGGGTACG | -0.107 | -0.731 | -0.757 | -0.46 | -0.726 | -0.903 | -0.944 | -0.324 |
| CCTTACGGGTCATGAGGTTATAGCACGACGAGCG | 3.4 | 5.79 | 4.57 | 1.85 | 6.48 | 3.62 | 0.938 | 1.91 |
| CCTAGCAGGCCAATGTGGGTCACTCAAGGCTTGA | 2.16 | 1.23 | 1.02 | -0.341 | 1.15 | 2.63 | -0.567 | -0.0479 |
| ACTAGCAAGCCAAGGGTCACTCAAGATTAGTCCG | 3.62 | 3.45 | 3.58 | 0.334 | 3.69 | 2.51 | 0.0458 | 1.08 |
| CCGAGTAGGTTATGAGGCATTCAGGCAACGGTGA | 0.133 | 0.306 | 0.215 | 0.178 | 0.451 | 0.303 | 0.0556 | 0.0236 |
| CAACCTAGGTCAAAGGTCAAAGTCGAGCCAACCA | 5.33 | 9.2 | 7.77 | 3.16 | 10.1 | 5.01 | 1.81 | 3.91 |
| AGAAAGAGGTTATTAAGATCAGGGAATTGCGGTC | 1.12 | 1.78 | 1.29 | 1.26 | 2.21 | 1.39 | 0.443 | 0.737 |
| TCTATTAGTTGAAGGGAAACCGACGAGTCCGTTT | -0.0745 | -0.0691 | -0.0615 | 1.6 | 0.396 | -0.149 | 0.214 | 1.19 |
| CCTACTGGGCTATCAGGTCATTGATATCAACGTT | 2.18 | 1.56 | 1.35 | 0.092 | 0.965 | 3.1 | 2.44 | 1.01 |
| ACCTCTAGGTAACCAAGTTCAGTGAATGCCGAAC | 1.28 | 0.433 | 0.365 | 0.736 | 0.358 | 1.25 | 0.385 | 2.26 |
| CCTTACGGGTCACTGACAGGGTATAGCATTTGGA | 2.82 | 5.05 | 4.61 | 1.26 | 4.55 | 2.32 | -0.0972 | 0.873 |
| CGAACTAGGTTAGAACAGGACAGTGAAGGATGAT | 0.456 | 0.384 | 0.607 | 0.0179 | 0.171 | 1.92 | -0.166 | -0.137 |

— the supplement of paper PMC6555819
